Assay results reported in PubChem BioAssay.
Active and inactive are the calls of the source. Unless noted, how the calls were made is not given here.

Columns and labels:
[1] = HepG2 liver cancer cell viability effects, profiling panel, resazurin fluorescence, 24 h, PK04 Diversity Set (AID 1172); settings: higher = more signal
[2] = basal S. cerevisiae growth modulation, no modifier, primary screen, OD600, strain BY4716, 24 h, basal condition (AID 1173); settings: OD600, 24 h, higher = more signal, called active from +8 up or from −8 down
[3] = MM1S myeloma cell viability, profiling panel, resazurin fluorescence, basal, 24 h, PK04 Diversity Set (AID 1174); settings: higher = more signal, called active from +8 up or from −8 down;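 further: MM1S multiple myeloma cell line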
[4] = biological target: Dihydroorotate dehydrogenase (quinone), mitochondrial (Plasmodium falciparum (isolate 3D7)) (UniProt Q08210); experiment: PfDHODH enzyme inhibitors, primary screen, biochemical, C-terminal His tag, absorbance 600 nm (AID 1175); settings: DCIP absorbance 600 nm, higher = more signal, called active from +8 up or from −8 down;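 further: recombinant parasite enzyme with a five histidine tag at its C terminus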
[5] = P. aeruginosa biofilm formation inhibitors, primary screen, strain PAO1, LB-PBS medium, absorbance 600 nm (AID 1176); settings: P. aeruginosa PAO1 growth/biofilm, A600, 12 h; higher = more signal
[6] = S. cerevisiae RM11-1a growth modifiers, primary screen, strain RM11-1a, OD600, basal, 24 h (AID 1177); settings: OD600, 24 h, higher = more signal, called active from +8 up or from −8 down;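 further: cultures grown under basal conditions with no added stressor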
[7] = E. coli acrAB mutant growth effects, primary screen, E. coli filamentation inducers, strain DRC39, OD650, 24 h (AID 1178); settings: higher = more signal, called active from +8 up or from −8 down;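 further: growth measured as culture turbidity by optical density at 650 nm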
[8] = E. coli acrAB mutant growth effects, primary screen, E. coli filamentation inducers, strain DRC39, OD650, 48 h (AID 1179);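 further: screen aims at cell division blockers that make cells filament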; settings: E. coli DRC39 delta-acrAB growth, higher = more signal, called active from +8 up or from −8 down
[9] = RPMI8226 myeloma cell viability, profiling panel, resazurin fluorescence, basal, 24 h, PK04 Diversity Set (AID 1180); settings: higher = more signal;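 further: RPMI8826 multiple myeloma cell line at 5000 cells per well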
[10] = biological target: E3 ubiquitin-protein ligase XIAP (Homo sapiens) (UniProt P98170); experiment: XIAP binders, primary screen, biophysical, small-molecule microarray, fluorescence 635 nm (AID 1181); settings: small-molecule microarray binding, higher = more signal;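 further: score merges 667 nm emission and signal to noise over triplicate slides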
[11] = test system: XIP peptide (Xip251-270) binding; experiment: small-molecule binders of XIP peptide, primary screen, biochemical, small-molecule microarray, fluorescence 635/667 nm, 0.1 µg/mL protein (AID 1182); settings: fluorescent protein binding, 635 nm, higher = more signal, called active from +8 up or from −8 down
XIP peptide (Xip251-270) = experiment: small-molecule binders of XIP peptide, primary screen, biochemical, small-molecule microarray, fluorescence 635/667 nm, 0.5 µg/mL protein (AID 1183); settings: small-molecule microarray binding, fluorescence 635 nm; higher = more signal
[12] = Plasmodium falciparum growth inhibition, primary screen, strain 3D7, DAPI fluorescence, 100 nL (AID 1184);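 further: parasites grown inside human red blood cells in medium with human serum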; settings: P. falciparum 3D7 growth, 3 d, higher = more signal
[13] = biological target: Homeobox protein Hox-A13 (Mus musculus) (UniProt Q62424); experiment: inhibitors of HoxA13-DNA binding, primary screen, biochemical, fluorescence polarization, labeled oligonucleotide (AID 1185); settings: 15 min, higher = more signal, called active from +8 up or from −8 down
[14] = inhibitors of hydroxyurea-induced Chk1 phosphorylation, primary screen, imaging, HeLa, phospho-Chk1 antibody, percent positive cells (AID 1186); settings: hydroxyurea-induced phospho-Chk1 immunofluorescence imaging, higher = more signal
[15] = inhibitors of hydroxyurea-induced Chk1 phosphorylation, primary screen, imaging, HeLa, phospho-Chk1 nuclear intensity (AID 1187); settings: hydroxyurea-induced phospho-Chk1 immunofluorescence imaging, higher = more signal

Chain of Dihydroorotate dehydrogenase (quinone), mitochondrial (Plasmodium falciparum (isolate 3D7)) (Q08210 whole entry, looked up): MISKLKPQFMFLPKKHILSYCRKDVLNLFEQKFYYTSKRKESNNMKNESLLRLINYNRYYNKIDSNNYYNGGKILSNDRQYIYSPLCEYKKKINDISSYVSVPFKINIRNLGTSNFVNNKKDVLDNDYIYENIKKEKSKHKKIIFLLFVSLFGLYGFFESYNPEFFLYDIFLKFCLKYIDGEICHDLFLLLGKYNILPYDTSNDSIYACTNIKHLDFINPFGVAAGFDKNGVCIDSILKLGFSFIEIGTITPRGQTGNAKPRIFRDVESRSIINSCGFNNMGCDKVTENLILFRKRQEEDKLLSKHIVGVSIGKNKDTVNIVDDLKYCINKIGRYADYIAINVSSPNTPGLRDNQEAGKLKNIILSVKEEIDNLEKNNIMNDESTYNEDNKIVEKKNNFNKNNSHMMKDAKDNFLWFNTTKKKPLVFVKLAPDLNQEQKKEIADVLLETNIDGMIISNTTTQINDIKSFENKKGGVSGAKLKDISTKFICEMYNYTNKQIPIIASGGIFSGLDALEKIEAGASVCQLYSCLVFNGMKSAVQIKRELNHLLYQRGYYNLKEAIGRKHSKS
Chain of E3 ubiquitin-protein ligase XIAP (Homo sapiens) (P98170 whole entry, looked up): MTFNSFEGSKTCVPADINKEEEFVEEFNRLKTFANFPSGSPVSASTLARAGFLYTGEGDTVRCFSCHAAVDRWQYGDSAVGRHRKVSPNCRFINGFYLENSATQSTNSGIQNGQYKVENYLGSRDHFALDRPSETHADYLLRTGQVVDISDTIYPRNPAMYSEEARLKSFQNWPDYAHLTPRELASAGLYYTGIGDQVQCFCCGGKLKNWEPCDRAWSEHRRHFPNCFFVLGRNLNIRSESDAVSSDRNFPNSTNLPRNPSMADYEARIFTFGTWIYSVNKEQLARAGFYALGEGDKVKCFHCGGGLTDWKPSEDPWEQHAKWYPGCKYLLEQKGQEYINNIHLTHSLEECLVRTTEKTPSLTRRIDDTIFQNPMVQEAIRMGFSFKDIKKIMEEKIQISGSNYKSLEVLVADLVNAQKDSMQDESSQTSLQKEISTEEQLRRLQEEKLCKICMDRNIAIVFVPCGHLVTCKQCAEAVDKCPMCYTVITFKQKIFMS
Chain of Homeobox protein Hox-A13 (Mus musculus) (Q62424 whole entry, looked up): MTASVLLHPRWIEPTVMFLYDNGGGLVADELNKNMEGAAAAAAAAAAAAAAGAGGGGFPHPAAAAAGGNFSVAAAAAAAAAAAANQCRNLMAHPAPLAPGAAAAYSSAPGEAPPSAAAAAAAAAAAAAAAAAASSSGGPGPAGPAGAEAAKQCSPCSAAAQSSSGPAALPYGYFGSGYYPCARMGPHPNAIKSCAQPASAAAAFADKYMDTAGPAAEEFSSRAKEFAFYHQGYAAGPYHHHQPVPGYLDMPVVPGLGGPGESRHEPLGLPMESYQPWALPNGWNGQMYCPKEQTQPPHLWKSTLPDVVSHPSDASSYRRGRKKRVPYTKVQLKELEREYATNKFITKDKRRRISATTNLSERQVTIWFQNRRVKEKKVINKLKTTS

Row | Compound | z-score [1] | z-score [2] | z-score [3] | composite z-score [4] | z-score [5] | z-score [6] | z-score [7] | z-score [8] | z-score [9] | composite z-score [10] | composite z-score [11] | composite z-score (XIP peptide (Xip251-270)) | z-score [12] | z-score [13] | z-score [14] | z-score [15]
1 | COc1cc2c(cc1O)C(c1cccs1)N(Cc1ccc([N+](=O)[O-])o1)CC2 (centres undefined) | -0.302 | -2.05 (inactive) | 0.278 (inactive) | -4.93 (inactive) | 0.723 (inactive) | -1.14 (inactive) | -0.107 (inactive) | 1.19 (inactive) | -0.182 | -0.102 | 0.243 (inactive) | 0.947 | -0.316 | -6.24 (inactive) | -0.334 (inactive) | -0.445 (inactive)
2 | O=C1OCC=C[C@H]2OC34C=CCN(CCN5CCOCC5)C(=O)[C@H]3N(CCO)C(=O)[C@@H]4[C@@H]12 (some centres undefined) | 0.226 | -0.0819 (inactive) | -0.176 (inactive) | -0.424 (inactive) | -0.608 (inactive) | -0.31 (inactive) | -0.533 (inactive) | -0.385 (inactive) | -0.386 | -0.28 | 0.218 (inactive) | 0.775 | 0.703 | -5.02 (inactive) | -0.474 (inactive) | -0.371 (inactive)
3 | NCCCCCNC(=O)[C@H]1C[C@H]2C(=O)N[C@@H](Cc3ccccc3)C(=O)N2[C@H]1c1cccc(OCCO)c1 | 0.391 | -1.84 (inactive) | 1.04 (inactive) | 0.884 (inactive) | 0.022 (inactive) | -0.439 (inactive) | -0.154 (inactive) | 0.496 (inactive) | 0.953 | -0.0599 | 1.51 (inactive) | 0.683 | -0.329 | -3.23 (inactive) | 0.0742 (inactive) | 0.304 (inactive)
4 | COCCOC(=O)N1C(=O)[C@@]2(c3cc(C#CC4=CCCCC4)ccc31)[C@H](C(N)=O)[C@H]1C(=O)O[C@H](c3ccccc3)[C@H](c3ccccc3)N1[C@@H]2c1ccc(O)cc1 | -0.495 | -0.268 (inactive) | -2.03 (inactive) | -1.37 (inactive) | 1.37 (inactive) | -1.07 (inactive) | 0.273 (inactive) | 1.03 (inactive) | -4.15 | -0.223 | 1.79 (inactive) | 0.769 | 0.55 | -0.393 (inactive) | -0.371 (inactive) | -0.552 (inactive)
5 | C#CCNCc1ccccc1 | -0.0158 | -1.11 (inactive) | 0.642 (inactive) | -0.631 (inactive) | -0.677 (inactive) | -0.389 (inactive) | -0.758 (inactive) | -0.624 (inactive) | 0.353 | -0.0848 | -0.609 (inactive) | 0.118 | -0.158 | -0.0595 (inactive) | 0.213 (inactive) | -0.392 (inactive)
6 | O=C(O)[C@H](Cc1ccccc1)n1cc(-c2ccccc2)nn1 | 0.562 | 0.0419 (inactive) | 0.0284 (inactive) | -0.0341 (inactive) | 0.738 (inactive) | -0.14 (inactive) | -0.0353 (inactive) | -0.202 (inactive) | -0.46 | 0.0812 | -0.152 (inactive) | 0.297 | 0.0447 | -1.17 (inactive) | 0.425 (inactive) | -0.0072 (inactive)
7 | C[N+](C)(C)CCCCCCNC(=O)[C@H]1C[C@H]2C(=O)N[C@@H](Cc3ccccc3)C(=O)N2[C@H]1c1cccc(OCCO)c1 | 0.384 | 0.0938 (inactive) | 0.313 (inactive) | -1.22 (inactive) | 0.255 (inactive) | 0.548 (inactive) | 0.395 (inactive) | 0.551 (inactive) | 0.23 | -0.144 | 0.875 (inactive) | 0.817 | -0.463 | -5.91 (inactive) | 0.685 (inactive) | 0.484 (inactive)
8 | COC(=O)[C@@]1(Cc2ccc(OC)cc2)[C@H]2c3cc(C(=O)N4CCCC4)n(CCSCCO)c3C[C@H]2CN1C(=O)c1ccccc1 | 0.353 | 1.6 (inactive) | 0.129 (inactive) | -0.0408 (inactive) | 0.923 (inactive) | 1.47 (inactive) | -1.18 (inactive) | -0.739 (inactive) | -1.3 | 0.187 | 0.0308 (inactive) | 0.826 | -1.44 | -5.24 (inactive) | 1.35 (inactive) | 1.04 (inactive)
9 | COC(=O)[C@]1(CCC(=O)OC(C)(C)C)N=C(c2ccc(OCCCO)cc2)O[C@@H]1c1ccccc1 | -0.134 | -0.761 (inactive) | -0.671 (inactive) | -0.134 (inactive) | 0.438 (inactive) | 0.504 (inactive) | 3.37 (inactive) | 0.648 (inactive) | -1.47 | 0.153 | 1.87 (inactive) | 0.761 | -2.31 | -4.4 (inactive) | -0.621 (inactive) | -0.545 (inactive)
10 | C#CCN1[C@@H](Cc2ccc(O)cc2)C(=O)O[C@H](Cc2ccccc2)[C@@H]1/C=C/C1CC1 | -1.9 | -2.19 (inactive) | -1.08 (inactive) | -0.652 (inactive) | -0.353 (inactive) | 0.168 (inactive) | 0.75 (inactive) | 0.665 (inactive) | -1.21 | 0.0664 | -0.111 (inactive) | 0.0549 | 0.32 | -5.26 (inactive) | -0.473 (inactive) | -0.542 (inactive)
11 | O=C1OCCC=C[C@H]2OC34C=CCN(CCN5CCOCC5)C(=O)[C@H]3N(CCCCCO)C(=O)[C@@H]4C12 (some centres undefined) | -0.123 | -0.987 (inactive) | 0.673 (inactive) | 0.233 (inactive) | -0.484 (inactive) | -0.112 (inactive) | 0.298 (inactive) | 0.732 (inactive) | 0.571 | -0.0144 | 0.272 (inactive) | 0.348 | 0.124 | -5.57 (inactive) | 0.139 (inactive) | 0.357 (inactive)
12 | O=C1NC(=O)C2C1C=CC(C(O)c1ccc(I)cc1)N2Nc1ccc(Cl)cc1Cl (centres undefined) | -1.99 | -15.1 (active) | -0.177 (inactive) | -1.4 (inactive) | 2.06 (inactive) | -4.5 (inactive) | 0.163 (inactive) | -0.186 (inactive) | -0.137 | -0.108 | 0.9 (inactive) | 0.284 | 0.692 | -3.94 (inactive) | 0.0215 (inactive) | 0.33 (inactive)
13 | OCCCC1=CC(C2CC2)N(Cc2cccc(OC(F)(F)F)c2)CC1 (centres undefined) | 0.702 | -1.85 (inactive) | 0.171 (inactive) | -3.08 (inactive) | -0.517 (inactive) | 0.345 (inactive) | 0.425 (inactive) | 0.327 (inactive) | 0.365 | 0.324 | 0.0736 (inactive) | 0.492 | -1.76 | -4.21 (inactive) | -0.245 (inactive) | 0.143 (inactive)
14 | COC(=O)[C@@]1(Cc2ccc(OC)cc2)[C@H]2c3cc(C(=O)N(C)C)n(Cc4ccc(C(F)(F)F)nc4)c3C[C@H]2CN1C(=O)c1ccccc1 | 0.133 | 0.794 (inactive) | -0.312 (inactive) | -0.224 (inactive) | -0.0019 (inactive) | 0.44 (inactive) | -0.22 (inactive) | -0.18 (inactive) | 0.27 | 0.333 | 0.233 (inactive) | 0.497 | 0.526 | -3.56 (inactive) | 0.832 (inactive) | 0.858 (inactive)
15 | [N-]=[N+]=NCc1ccccc1[C@H]1OC(c2ccc(OCCCO)cc2)=N[C@@]1(Cc1ccccc1)C(=O)N1CCCCC1 | 0.804 | -1.95 (inactive) | -1.71 (inactive) | 0.451 (inactive) | -0.441 (inactive) | -0.923 (inactive) | 1.29 (inactive) | 1.25 (inactive) | -0.941 | -0.0622 | -0.178 (inactive) | 0.625 | -2.4 | -4.35 (inactive) | -0.959 (inactive) | -1.5 (inactive)
16 | CS(=O)(=O)CCOC(=O)C1=CC(CCCO)=CC(c2ccc(CN3CCCC3)cc2)N(Cc2cccc(OC(F)(F)F)c2)C=C1C(=O)OCCS(C)(=O)=O (centres undefined) | -0.207 | -3.9 (inactive) | -0.527 (inactive) | -1.03 (inactive) | 1.24 (inactive) | 1.01 (inactive) | 0.669 (inactive) | 0.399 (inactive) | 0.0703 | -0.24 | 0.211 (inactive) | 0.584 | -2.79 | -1.82 (inactive) | 0.157 (inactive) | 1.28 (inactive)
17 | COc1ccc(CCNC(=O)[C@@]2(c3ccc([N+](=O)[O-])cc3)CC(=O)N(CC34CC5CC(CC(C5)C3)C4)[C@@H]2c2ccc(CO)cc2I)cc1 | -1.49 | 0.0097 (inactive) | -1.81 (inactive) | 0.387 (inactive) | 1.8 (inactive) | 0.437 (inactive) | 0.0777 (inactive) | 0.223 (inactive) | -1.79 | -0.195 | 0.417 (inactive) | 0.723 | -1.46 | -0.814 (inactive) | -0.155 (inactive) | 0.022 (inactive)
18 | CCOC(=O)C1=CC[C@@H](c2ccc(C(F)(F)F)cc2)N(S(=O)(=O)c2ccc(C)cc2)[C@H]1c1ccccc1 | -0.333 | 0.062 (inactive) | -2.34 (inactive) | -0.296 (inactive) | -0.0601 (inactive) | -0.258 (inactive) | -0.604 (inactive) | -0.126 (inactive) | -5.04 | -0.278 | 0.544 (inactive) | 0.762 | -2.02 | 0.759 (inactive) | 0.0487 (inactive) | -0.516 (inactive)
19 | O=C1OCCC/C=C\[C@H]2OC34C=CCN(c5ccc6ccccc6c5)C(=O)[C@H]3N(CCCCCO)C(=O)[C@@H]4C12 (some centres undefined) | 0.0877 | -0.801 (inactive) | -0.377 (inactive) | -0.338 (inactive) | -0.649 (inactive) | -0.878 (inactive) | 0.352 (inactive) | -0.005 (inactive) | 0.408 | -0.0541 | 0.0867 (inactive) | 0.0861 | 1.73 | -4.94 (inactive) | 0.715 (inactive) | -0.0708 (inactive)
